PubChem BioAssay (NCATS)
Inconclusive results are not listed. Where a call stands in place of a potency, no number is given. The source made the active and inactive calls. Unless noted, calls follow the shape of the dose curve; as a rule, active = well fitted curve in the direction sought with a large enough effect; inconclusive = small, poorly fitted or top-dose-only effect, or another doubt; inactive = no such curve, though single readings can be large; an effect the other way counts as inactive or inconclusive.

Tests used:
[1] = target: Thioredoxin reductase 1, cytoplasmic (Rattus norvegicus) (UniProt O89049); experiment: qHTS Assay for Substrates of Mammalian Selenoprotein Thioredoxin Reductase 1 (TrxR1) (AID 488772);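 also: NADPH fluorescence in the first read after selenite addition and not the 8 min delta; series mostly up to about 57 µM; a drop in NADPH fluorescence below the no-compound background marks a TrxR1 substrate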
Procedure, shortened: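 Quantitative HTS in Tris-HCl buffer at pH 7.5 with EDTA and Tween-20, using rat TrxR1, 400 uM NADPH and 400 uM selenite (final). A fall in initial NADPH fluorescence relative to background marked substrate behaviour.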

[2] = target: Thioredoxin reductase 1, cytoplasmic (Rattus norvegicus) (UniProt O89049); experiment: qHTS Assay for Inhibitors of Mammalian Selenoprotein Thioredoxin Reductase 1 (TrxR1) (AID 488773); settings: Potency: inhibition;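 also: drop in NADPH fluorescence over an 8 min run after selenite addition; series mostly up to about 57 µM; nearly all actives have a fitted effect of over 40% in size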
Procedure, shortened: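 Steps: enzyme (90 nM) plus NADPH (400 uM final), 5 min at ~22 deg C; compound added, 15 min; selenite (400 uM final) added; fluorescence followed for 8 min. Concentration-response curves derived from the normalized delta values.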

[3] = target: Flap endonuclease 1 (Homo sapiens) (UniProt P39748); experiment: qHTS Validation Assay for the Inhibitors of Human Flap endonuclease 1 (FEN1) (AID 488816)
Procedure, shortened: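 Human FEN1 (10 nM) preincubated 15 min at room temperature with compounds, then flap DNA substrate added at 50 nM final. Fluorescence read at 0 and 15 min; concentration-response fitted with four-parameter Hill equation.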

[4] = target: M-phase phosphoprotein 8 (Homo sapiens) (UniProt Q99549); experiment: qHTS Validation Assay for Inhibitors for MPP8 Chromodomain Interactions with Methylated Histone Tails (AID 488949);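 also: AlphaScreen signal from MPP8 chromodomain bound to biotinylated H3K9me3 peptide; top concentration of the series differs between compounds; nearly all actives have a fitted effect of over 55% in size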
Procedure, shortened: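 Disruption of the preformed MPP8–trimethyl-H3K9 peptide complex (both 50 nM, 30 min, RT) is measured after 30 min compound exposure, using AlphaScreen proximity beads; aurintricarboxylic acid titration serves as plate control.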

[5] = target: Chromobox protein homolog 1 (Homo sapiens) (UniProt P83916); experiment: qHTS Validation Assay for Inhibitors of HP1-beta Chromodomain Interactions with Methylated Histone Tails (AID 488953);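 also: loss of AlphaScreen luminescence from HP1-beta binding biotinylated H3K9me3 peptide; series mostly up to about 110 µM; nearly all actives have a fitted effect of over 50% in size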
Procedure, shortened: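 Measured as loss of AlphaScreen luminescence from streptavidin donor and nickel acceptor beads (10 ug/mL final) bridging HP1-beta and biotin-H3(1-18)K9me3, each 50 nM. Compounds met the preassembled complex for 30 min at RT.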

[6] = target: Transient receptor potential cation channel subfamily V member 1 (Homo sapiens) (UniProt Q8NER1); experiment: HTS Assay for Compounds that Act as Enhancers of the Vanilloid Receptor 1 (AID 488979)
Procedure, shortened: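 TRPV1 cells loaded with Fluo-8 calcium dye; compound added and Ca2+ signal (ex 480/em 520 nm) followed 3 min, then capsaicin at EC20 added and read 2 more min to detect enhancement.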

[7] = target: Thyrotropin receptor (Homo sapiens) (UniProt P16473); experiment: qHTS Assay for Antagonists of the Thyroid Stimulating Hormone Receptor (AID 488980); also: series mostly up to about 58 µM
Procedure, shortened: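 Cells expressing human TSHR (HEK293) are dispensed in HBSS/HEPES containing 70 uM RO 20-1724, compound is added, then TSH at EC80 (4 nM final). Antibody in lysis buffer follows, 30 minutes at room temperature before HTRF detection.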

[8] = target: D(1A) dopamine receptor (Homo sapiens) (UniProt P21728); experiment: HTS Assay for Allosteric Agonists of the Human D1 Dopamine Receptor: Primary Screen for Agonists (AID 488981)
Procedure, shortened: (§1)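 Tetracycline-induced HEK293 Trex D1 cells with forced coupling to calcium, loaded with no-wash calcium dye; kinetic fluorescence read 180 s after compound addition for agonism, then a further 180 s after an EC20 dopamine challenge for potentiation.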

[9] = target: D(1A) dopamine receptor (Homo sapiens) (UniProt P21728); experiment: HTS Assay for Allosteric Agonists of the Human D1 Dopamine Receptor: Primary Screen for Potentiators (AID 488982)
Procedure, shortened: as §1

[10] = target: D(1A) dopamine receptor (Homo sapiens) (UniProt P21728); experiment: HTS Assay for Allosteric Agonists of the Human D1 Dopamine Receptor: Primary Screen for Antagonists (AID 488983);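 also: calcium flux response to an EC80 dopamine challenge measured with no-wash dye; nearly all actives have a fitted effect of over 65% in size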
Procedure, shortened: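 Screening of inducible HEK293 T-REx D1 cells: compound first, EC80 dopamine 180 s later, each phase read kinetically for calcium over 180 s.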

[11] = Nrf2 qHTS screen for inhibitors: Validation (AID 493153; active = well fitted inhibition curve with a large enough effect in the main read-out, with a control signal flat, not every such curve was filed as active); settings: Potency: luciferase luminescence; viability change: measured here: cytotoxicity max response
Procedure, shortened: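 Dose-response validation uses reporter A549 cells with firefly luciferase under an antioxidant response element. Compounds stay on cells 18-24 h at 37°C, and luminescence indicates Nrf2-driven transcription.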

[12] = qHTS for Inhibitors of Cell Surface uPA Generation: Validation Assay (AID 493164);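 also: RAW 264.7 macrophage cells exposed to compound for 18 h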
Procedure, shortened: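 RAW 264.7, 4000 cells/well, o/n plating; cpd 7-pt 1:5 dilution 2.45 nM–38.3 uM final; 18 h, 37 C/5% CO2; ATP-Lite, 5 s luminescence exposure.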

[13] = target: Galactokinase (Homo sapiens) (UniProt P51570); experiment: qHTS Validation Assay for Inhibitors of Human Galactokinase (GALK) (AID 493189)
Procedure, shortened: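 Compounds were pin-transferred into ATP buffer, then GALK-galactose mix was added (final 5 nM enzyme, 100 uM galactose, 35 uM ATP). After 1 h at room temperature, remaining ATP was measured luminescently.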

[14] = Validation screen for small molecules that induce DNA re-replication in SW480 colon adenocarcinoma cells (AID 504364)
Procedure, shortened: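 Cells are treated 48 hr with test compound, stained 40 min with Hoechst at 37 C, and scanned for nuclear fluorescence; compounds inducing re-replication increase nuclei with elevated intensity.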

[15] = target: Peptidyl-prolyl cis-trans isomerase NIMA-interacting 1 (Homo sapiens) (UniProt Q13526); experiment: qHTS Validation Assay to Find Inhibitors of Pin1 (AID 504536; active = well fitted inhibition curve with a large enough effect in the polarisation, with a control signal flat, not every such curve was filed as active; the % refers to the polarisation)
Procedure, shortened: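 Fluorescence polarization competition: compounds (titration) displace HiFluor-488-labeled Pin1-1b peptide from Pin1 (0.3 uM final) in pH 7.5 HEPES buffer with DTT, 10 min at room temperature; %Activity normalized to no-enzyme wells, curves fitted.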

[16] = Validation screen for small molecules that induce genotoxicity in human embryonic kidney (HEK293T) cells expressing luciferase-tagged ELG1 (AID 493106)
Procedure, shortened: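 Reporter-gene quantitative HTS in HEK293T cells carrying luciferase-tagged ELG1, whose level climbs under genotoxic stress. Compound exposure lasts 16 hr at 37 °C before luciferase detection.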

[17] = target: ATPase family AAA domain-containing protein 5 (Homo sapiens) (UniProt Q96QE3); experiment: Validation screen for small molecules that inhibit ELG1-dependent DNA repair in human embryonic kidney (HEK293T) cells expressing luciferase-tagged ELG1 (AID 493107);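 also: cells co-treated with the DNA-damaging agent 5-fluorouridine alongside compound; series mostly up to about 46 µM; inhibitors lower the ELG1-luciferase luminescence signal; nearly all actives have a fitted effect of over 70% in size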
Procedure, shortened: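 Quantitative HTS in HEK293T cells carrying luciferase-tagged ELG1, stimulated with 5-fluorouridine alongside compound for 16 hr. Loss of luciferase signal marks inhibition of ELG1 response.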

[18] = target: Thyrotropin-releasing hormone receptor (Homo sapiens) (UniProt P34981); experiment: qHTS for Small Molecule Agonists and Allosteric Enhancers of Human TRH Receptor: Validation Screen for Agonists (AID 493127;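 active = calcium activation more than 3 SD above the typical response in the agonist read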;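 also: intracellular calcium rise by fluo-8 fluorescence before TRH EC20 addition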); settings: TRH receptor agonist cell assay; at 2 µM; stronger effect = higher value
Procedure, shortened: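 Gq-coupled calcium mobilization in TRHR cells after compound addition, monitored kinetically with fluo-8 dye on an FDSS reader.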

[19] = target: Methanococcus maripaludis chaperonin (MmCpn) (UniProt Q6LX38); experiment: High-Throughput Screening for Modulators of Cytosolic Chaperonin Activity: MmCpn Primary Screen (AID 488978);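 also: 50 nM MmCpn enzyme hydrolysing 30 µM ATP at 37 °C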
Procedure, shortened: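 Measures ATPase turnover of the M. maripaludis chaperonin (50 nM final) against 30 uM ATP over 10 min at 37C, with compound added 5 min beforehand at room temperature. ADP is quantified by HTRF immunodetection.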

[20] = target: ATP-dependent 6-phosphofructokinase (Trypanosoma brucei brucei) (UniProt O15648); experiment: qHTS Assay to Find Inhibitors of T. brucei phosphofructokinase: hit validation (AID 492961); also: series mostly up to about 51 µM
Procedure, shortened: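 Luminescence from ADP-Glo reports ADP generated as T. brucei PFK (1.25 nM) phosphorylates 0.5 mM fructose-6-phosphate using 0.1 mM ATP. Reactions ran 45 min at room temperature, pH 8.0.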

D(1A) dopamine receptor (Homo sapiens), sequence (P21728 whole entry, looked up): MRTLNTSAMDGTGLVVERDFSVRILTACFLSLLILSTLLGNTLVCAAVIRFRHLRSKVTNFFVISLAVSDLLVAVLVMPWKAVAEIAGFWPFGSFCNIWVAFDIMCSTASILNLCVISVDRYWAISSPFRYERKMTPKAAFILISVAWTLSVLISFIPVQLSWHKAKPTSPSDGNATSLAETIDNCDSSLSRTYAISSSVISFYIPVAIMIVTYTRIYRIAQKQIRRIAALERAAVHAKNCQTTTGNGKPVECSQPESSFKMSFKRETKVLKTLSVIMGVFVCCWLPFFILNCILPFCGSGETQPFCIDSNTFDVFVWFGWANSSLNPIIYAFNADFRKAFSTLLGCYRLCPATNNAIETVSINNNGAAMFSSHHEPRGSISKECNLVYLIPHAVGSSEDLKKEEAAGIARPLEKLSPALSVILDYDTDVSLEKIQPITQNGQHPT
Galactokinase (Homo sapiens), sequence (P51570 whole entry, looked up): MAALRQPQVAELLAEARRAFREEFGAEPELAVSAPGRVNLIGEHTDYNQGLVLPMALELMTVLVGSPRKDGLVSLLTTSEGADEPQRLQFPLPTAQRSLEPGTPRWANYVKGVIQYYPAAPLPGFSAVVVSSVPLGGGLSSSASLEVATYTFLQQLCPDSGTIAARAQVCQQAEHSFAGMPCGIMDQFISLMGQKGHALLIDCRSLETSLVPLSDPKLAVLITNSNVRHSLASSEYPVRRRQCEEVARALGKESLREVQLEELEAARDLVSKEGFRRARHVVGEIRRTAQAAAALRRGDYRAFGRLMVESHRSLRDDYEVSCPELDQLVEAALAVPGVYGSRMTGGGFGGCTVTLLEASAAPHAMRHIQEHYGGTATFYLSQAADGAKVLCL
Thioredoxin reductase 1, cytoplasmic (Rattus norvegicus), sequence (O89049 whole entry, looked up): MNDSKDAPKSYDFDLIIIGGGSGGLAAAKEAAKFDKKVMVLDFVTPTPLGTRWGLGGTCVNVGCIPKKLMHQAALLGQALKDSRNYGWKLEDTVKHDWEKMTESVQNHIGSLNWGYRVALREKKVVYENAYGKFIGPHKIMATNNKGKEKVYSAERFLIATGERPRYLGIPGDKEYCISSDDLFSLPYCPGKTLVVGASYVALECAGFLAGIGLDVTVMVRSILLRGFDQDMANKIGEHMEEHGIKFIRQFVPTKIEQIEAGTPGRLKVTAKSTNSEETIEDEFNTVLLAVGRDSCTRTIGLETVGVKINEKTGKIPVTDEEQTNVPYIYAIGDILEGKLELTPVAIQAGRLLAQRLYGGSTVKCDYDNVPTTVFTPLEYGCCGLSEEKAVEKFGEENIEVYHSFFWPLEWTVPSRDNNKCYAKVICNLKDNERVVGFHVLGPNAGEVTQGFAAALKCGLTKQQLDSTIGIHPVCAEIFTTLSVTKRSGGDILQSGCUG
ATP-dependent 6-phosphofructokinase (Trypanosoma brucei brucei), sequence (O15648 whole entry, looked up): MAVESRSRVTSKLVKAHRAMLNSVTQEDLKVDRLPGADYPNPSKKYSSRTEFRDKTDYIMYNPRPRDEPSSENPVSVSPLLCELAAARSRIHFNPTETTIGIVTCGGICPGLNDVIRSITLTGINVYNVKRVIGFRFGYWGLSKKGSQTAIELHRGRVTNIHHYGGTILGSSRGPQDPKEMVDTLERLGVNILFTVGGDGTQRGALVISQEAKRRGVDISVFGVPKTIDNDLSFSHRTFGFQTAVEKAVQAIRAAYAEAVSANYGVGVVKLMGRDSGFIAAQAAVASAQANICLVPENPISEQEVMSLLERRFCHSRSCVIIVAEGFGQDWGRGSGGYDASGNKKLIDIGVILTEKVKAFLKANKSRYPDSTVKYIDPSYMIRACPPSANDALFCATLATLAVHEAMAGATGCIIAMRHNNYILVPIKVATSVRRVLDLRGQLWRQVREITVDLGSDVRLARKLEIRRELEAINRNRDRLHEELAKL
ATPase family AAA domain-containing protein 5 (Homo sapiens), sequence (Q96QE3 whole entry, looked up, the tested form may be a part): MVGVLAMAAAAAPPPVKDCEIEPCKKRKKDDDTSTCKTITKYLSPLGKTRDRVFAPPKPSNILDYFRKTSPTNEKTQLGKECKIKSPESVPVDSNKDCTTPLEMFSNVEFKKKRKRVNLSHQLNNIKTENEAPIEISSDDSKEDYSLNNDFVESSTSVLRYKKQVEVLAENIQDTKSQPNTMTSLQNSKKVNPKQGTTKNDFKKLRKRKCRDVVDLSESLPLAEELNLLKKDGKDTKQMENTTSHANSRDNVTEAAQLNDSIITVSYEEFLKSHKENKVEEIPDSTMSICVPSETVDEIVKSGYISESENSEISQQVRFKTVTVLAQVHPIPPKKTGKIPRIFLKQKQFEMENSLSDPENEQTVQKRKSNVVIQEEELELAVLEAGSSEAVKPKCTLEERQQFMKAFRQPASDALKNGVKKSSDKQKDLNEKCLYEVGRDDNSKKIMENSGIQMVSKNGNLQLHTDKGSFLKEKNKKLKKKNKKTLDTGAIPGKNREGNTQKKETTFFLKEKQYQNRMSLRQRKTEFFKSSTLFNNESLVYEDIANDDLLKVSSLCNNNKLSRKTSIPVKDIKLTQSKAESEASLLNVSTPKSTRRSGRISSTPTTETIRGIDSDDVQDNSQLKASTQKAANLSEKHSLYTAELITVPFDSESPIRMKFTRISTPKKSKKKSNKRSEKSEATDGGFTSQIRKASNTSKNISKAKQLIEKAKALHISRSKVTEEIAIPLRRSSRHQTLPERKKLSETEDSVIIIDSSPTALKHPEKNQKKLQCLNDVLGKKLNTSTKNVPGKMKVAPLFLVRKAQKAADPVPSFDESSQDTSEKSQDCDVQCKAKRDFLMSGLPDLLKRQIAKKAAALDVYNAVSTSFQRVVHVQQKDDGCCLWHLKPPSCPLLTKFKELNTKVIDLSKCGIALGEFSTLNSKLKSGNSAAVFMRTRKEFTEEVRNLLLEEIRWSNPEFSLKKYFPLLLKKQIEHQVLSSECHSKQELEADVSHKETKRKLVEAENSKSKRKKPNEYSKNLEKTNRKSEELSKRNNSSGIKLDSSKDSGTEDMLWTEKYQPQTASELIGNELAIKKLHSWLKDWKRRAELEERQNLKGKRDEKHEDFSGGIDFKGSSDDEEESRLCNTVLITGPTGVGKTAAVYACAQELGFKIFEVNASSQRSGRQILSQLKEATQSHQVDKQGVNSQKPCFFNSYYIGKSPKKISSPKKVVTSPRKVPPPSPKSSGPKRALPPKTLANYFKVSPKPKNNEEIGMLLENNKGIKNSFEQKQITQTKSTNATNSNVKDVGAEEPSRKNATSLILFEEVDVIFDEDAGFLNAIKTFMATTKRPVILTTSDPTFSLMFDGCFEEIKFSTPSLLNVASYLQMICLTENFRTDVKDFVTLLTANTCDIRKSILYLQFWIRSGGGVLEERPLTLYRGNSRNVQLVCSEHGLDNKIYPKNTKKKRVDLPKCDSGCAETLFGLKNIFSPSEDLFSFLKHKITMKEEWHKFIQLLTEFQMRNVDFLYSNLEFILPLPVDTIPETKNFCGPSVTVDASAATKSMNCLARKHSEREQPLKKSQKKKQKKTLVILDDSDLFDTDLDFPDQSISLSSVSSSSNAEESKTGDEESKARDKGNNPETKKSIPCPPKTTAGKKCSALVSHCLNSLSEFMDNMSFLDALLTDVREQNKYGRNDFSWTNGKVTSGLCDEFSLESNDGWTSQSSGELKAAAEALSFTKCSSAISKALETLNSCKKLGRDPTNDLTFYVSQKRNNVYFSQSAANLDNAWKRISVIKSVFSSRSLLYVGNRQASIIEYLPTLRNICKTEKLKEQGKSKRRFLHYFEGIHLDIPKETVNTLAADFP
M-phase phosphoprotein 8 (Homo sapiens), sequence (Q99549 whole entry, looked up): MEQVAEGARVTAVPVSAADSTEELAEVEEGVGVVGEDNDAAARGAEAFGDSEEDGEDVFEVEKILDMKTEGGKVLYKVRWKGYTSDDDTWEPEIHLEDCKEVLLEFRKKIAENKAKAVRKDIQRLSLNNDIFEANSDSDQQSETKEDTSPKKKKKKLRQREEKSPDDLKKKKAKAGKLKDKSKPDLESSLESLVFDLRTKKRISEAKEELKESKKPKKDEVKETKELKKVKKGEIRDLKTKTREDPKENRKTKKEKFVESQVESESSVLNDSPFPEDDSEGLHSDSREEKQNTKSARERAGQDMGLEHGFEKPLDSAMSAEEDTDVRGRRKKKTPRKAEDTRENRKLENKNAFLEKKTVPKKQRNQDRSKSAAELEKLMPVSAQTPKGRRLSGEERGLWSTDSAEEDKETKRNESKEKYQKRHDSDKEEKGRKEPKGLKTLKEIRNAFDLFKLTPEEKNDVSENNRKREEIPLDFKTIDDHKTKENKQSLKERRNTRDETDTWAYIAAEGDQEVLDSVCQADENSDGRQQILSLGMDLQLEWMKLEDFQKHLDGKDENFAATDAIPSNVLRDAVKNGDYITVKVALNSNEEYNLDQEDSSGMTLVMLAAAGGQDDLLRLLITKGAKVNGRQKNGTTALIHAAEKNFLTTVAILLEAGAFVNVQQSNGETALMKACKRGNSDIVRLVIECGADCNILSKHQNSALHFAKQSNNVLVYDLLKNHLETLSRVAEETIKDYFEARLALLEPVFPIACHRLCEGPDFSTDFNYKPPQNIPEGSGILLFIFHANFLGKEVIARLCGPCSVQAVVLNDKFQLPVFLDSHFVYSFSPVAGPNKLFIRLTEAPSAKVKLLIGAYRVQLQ
Thyrotropin-releasing hormone receptor (Homo sapiens), sequence (P34981 whole entry, looked up): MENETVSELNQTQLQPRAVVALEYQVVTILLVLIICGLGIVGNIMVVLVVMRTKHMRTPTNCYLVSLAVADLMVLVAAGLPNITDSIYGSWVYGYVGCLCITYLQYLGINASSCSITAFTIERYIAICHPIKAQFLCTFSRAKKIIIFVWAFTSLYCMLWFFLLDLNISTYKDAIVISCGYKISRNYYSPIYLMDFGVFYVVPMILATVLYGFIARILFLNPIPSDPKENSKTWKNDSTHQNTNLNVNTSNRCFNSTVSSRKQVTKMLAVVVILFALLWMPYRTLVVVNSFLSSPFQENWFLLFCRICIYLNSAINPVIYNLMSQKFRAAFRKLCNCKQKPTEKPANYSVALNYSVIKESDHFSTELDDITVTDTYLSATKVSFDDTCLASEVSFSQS

In the case of Nc1nc2ccc(OC(F)(F)F)cc2s1, the outcome [1] is reported as “inactive”, the Potency [2] is reported as “inactive” and the Potency [3] is reported as “inactive”. The Potency [4] was “inactive”, the Potency [5] was “inactive” and the outcome [6] was “inactive”. For the same molecule, the outcome [7] was “inactive”, the Potency [8] was “inactive” and the Potency [9] was “inactive”. For the same molecule, the Potency [10] was “inactive”, the Potency [11] was “inactive” and the viability change [11] was -4.99%. The outcome [12] was “inactive”, the outcome [13] was “inactive” and the outcome [14] was “inactive”. For the same molecule, the outcome [15] was “inactive”.
With c1ccc([C@H]2CN3CCSC3=N2)cc1 the outcome [1] was “inactive”, the Potency [2] was “inactive” and the Potency [3] was “inactive”. For the same molecule, the Potency [4] was “inactive”, the Potency [5] was “inactive” and the outcome [6] was “inactive”. The outcome [7] was “inactive”, the Potency [8] was “inactive” and the Potency [9] was “inactive”. The Potency [10] was “inactive”, the Potency [16] was “inactive” and the Potency [17] was “inactive”. For the same molecule, the activation [18] was 0.875% (inactive), the Potency [11] was “inactive” and the viability change [11] was -0.324%. The outcome [12] was “inactive”, the outcome [13] was “inactive” and the outcome [14] was “inactive”. For the same molecule, the outcome [15] was “inactive”.
For Cc1cccc(-c2[nH]c(C(C)(C)C)nc2-c2ccc3nccnc3c2)n1, the outcome [1] was “inactive”, the Potency [2] was “inactive” and the Potency [3] was “inactive”. The Potency [4] was “inactive”, the Potency [5] was “inactive” and the outcome [19] was “inactive”. For the same molecule, the Potency [8] was “inactive”, the Potency [9] was “inactive” and the Potency [10] was “inactive”. The Potency [16] was “inactive”, the outcome [12] was “inactive” and the outcome [15] was “inactive”.
With CNC[C@H](O)c1cccc(O)c1 the outcome [1] was “inactive”, the Potency [2] was “inactive” and the Potency [3] was “inactive”. For the same molecule, the Potency [4] was “inactive”, the Potency [5] was “inactive” and the outcome [6] was “inactive”. The outcome [7] was “inactive”, the Potency [8] was “inactive” and the Potency [9] was “inactive”. For the same molecule, the outcome [20] was “inactive”, the Potency [16] was “inactive” and the Potency [17] was “inactive”. The Potency [11] was “inactive”, the viability change [11] was -8.68% and the outcome [12] was “inactive”. For the same molecule, the outcome [13] was “inactive”, the outcome [14] was “inactive” and the outcome [15] was “inactive”.
For Cc1[nH]c(=O)c(C#N)cc1-c1ccncc1, the outcome [1] was “inactive”, the Potency [2] was “inactive” and the Potency [3] was “inactive”. The Potency [4] was “inactive”, the Potency [5] was “inactive” and the outcome [6] was “inactive”. For the same molecule, the outcome [7] was “inactive”, the Potency [8] was “inactive” and the Potency [9] was “inactive”. The Potency [10] was “inactive”, the outcome [20] was “inactive” and the Potency [16] was “inactive”. The Potency [17] was “inactive”, the activation [18] was 0.562% (inactive) and the Potency [11] was “inactive”. For the same molecule, the viability change [11] was -4.04%, the outcome [12] was “inactive” and the outcome [13] was “inactive”. For the same molecule, the outcome [14] was “inactive” and the outcome [15] was “inactive”.
In the case of CC(C)NCC(O)COc1ccc(COCCOC(C)C)cc1 (stereo not drawn), the outcome [1] is reported as “inactive”, the Potency [2] is reported as “inactive” and the Potency [3] is reported as “inactive”. The Potency [4] was “inactive”, the outcome [6] was “inactive” and the outcome [7] was “inactive”. The Potency [8] was “inactive”, the Potency [9] was “inactive” and the Potency [10] was “inactive”. For the same molecule, the outcome [20] was “inactive”, the Potency [16] was “inactive” and the activation [18] was -0.25% (inactive). The Potency [11] was “inactive”, the viability change [11] was 3.25% and the outcome [12] was “inactive”. The outcome [13] was “inactive”, the outcome [14] was “inactive” and the outcome [15] was “inactive”.
